A short description of experiment [1]: NCI Yeast Anticancer Drug Screen. Data for the rad50 strain (AID 155).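 Also: 0% = growth of vehicle-only cultures of the same strain.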 Conditions: S. cerevisiae rad50 strain growth inhibition, stronger effect = higher value. In short, it runs like this: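 A DNA repair-deficient yeast mutant serves as the test organism; compound-induced growth inhibition is calculated against vehicle-treated cells.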
A short description of experiment [2]: NCI Yeast Anticancer Drug Screen. Data for the mec2-1 strain (AID 157). Conditions: S. cerevisiae mec2-1 strain, stronger effect = higher value. A digest of the protocol:
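Compounds were applied to mec2-1 yeast cells. Their growth was then compared with that of vehicle-treated cultures to give growth inhibition.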

The nature of experiment [3]: NCI Yeast Anticancer Drug Screen. Data for the sgs1 mgt1 strain (AID 161).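 Also: 0% = growth of cultures given vehicle only.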 The following applies: S. cerevisiae sgs1 mgt1 strain, stronger effect = higher value. A digest of the protocol: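 Growth of a repair-deficient yeast mutant was monitored after compound treatment and expressed as inhibition relative to vehicle-treated cultures.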
A short description of experiment [4]: NCI Yeast Anticancer Drug Screen. Data for the cln2 rad14 strain (AID 165).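 Also: 0% = growth equal to vehicle treated cultures.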 The following applies: S. cerevisiae cln2 rad14 strain, stronger effect = higher value. In short, it runs like this: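 Strain: cln2 rad14 yeast, altered in cell cycle control and DNA damage repair. Read-out: growth inhibition vs vehicle.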
Experiment [5] can be described thus: NCI Yeast Anticancer Drug Screen. Data for the bub3 strain (AID 167). Conditions: S. cerevisiae bub3 mutant strain, stronger effect = higher value. In short, it runs like this: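 Inhibition values come from growth of compound-treated mutant yeast normalised to vehicle-treated controls.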
Experiment [6] is described as follows: NCI Yeast Anticancer Drug Screen. Data for the mlh1 rad18 strain (AID 175). Conditions: S. cerevisiae mlh1 rad18 strain growth inhibition, stronger effect = higher value. In short, it runs like this: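 A repair-deficient yeast strain is exposed to test compound, and growth is scored relative to vehicle-treated controls.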
[7] abbreviates: at 5.0 µM (retest, dose inferred, filed as 0.5).
The mark [8] stands for this setting: at 50.0 µM (retest, dose inferred, filed as 5.0).

Structures are written as SMILES. The panel holds about 79,000 compounds, 15% with a hit somewhere; the sample as a whole holds those more often. Values without a mark were called inactive. The source made the active and inactive calls. Rule as the data show it: active = growth inhibition above about 70%; inactive = the rest.

For `O=C1c2ccccc2C(=O)C2(C(c3ccccc3)c3ccccc3)N=NCC12` (stereo not given), the growth inhibition in experiment [1] (setting [7]) is -5%; in experiment [1] (setting [8]) it was 15%; in experiment [1] (at 50.0 µM) it was 4.15%; in experiment [2] (setting [7]), -1%; in experiment [2] (setting [8]), -7%; in experiment [2] (at 50.0 µM), 11.9%. The growth inhibition was 0% in experiment [3] (setting [7]); 18% in experiment [3] (setting [8]); 7.95% in experiment [3] (at 50.0 µM); 5% in experiment [4] (setting [7]); 5% in experiment [4] (setting [8]); -7.15% in experiment [4] (at 50.0 µM). The growth inhibition in experiment [5] (setting [7]) is 27%; in experiment [5] (setting [8]), 42%; in experiment [5] (at 50.0 µM), 30.1%; in experiment [6] (setting [7]), 13%; in experiment [6] (setting [8]), 21%; in experiment [6] (at 50.0 µM), 12.2%.

Take `BrCC(Br)Cc1ccc2c(c1)OCO2` (stereo not given): the growth inhibition in experiment [1] (setting [7]) is 5%; in experiment [1] (setting [8]) it was 30%; in experiment [1] (at 50.0 µM), 20.8%; in experiment [2] (setting [7]), 2%; in experiment [2] (setting [8]) it was 25%; in experiment [2] (at 50.0 µM), -7.35%. The growth inhibition in experiment [3] (setting [7]) is 3%; in experiment [3] (setting [8]), 60%; in experiment [3] (at 50.0 µM) it was 49.4%; in experiment [4] (setting [7]), 6%; in experiment [4] (setting [8]), 21%; in experiment [4] (at 50.0 µM) it was -21.6%. Besides, the growth inhibition was 14% in experiment [5] (setting [7]); 39% in experiment [5] (setting [8]); 4.7% in experiment [5] (at 50.0 µM); -1% in experiment [6] (setting [7]); 84% (active) in experiment [6] (setting [8]); 56.9% in experiment [6] (at 50.0 µM).

On to `C/C(=N\NC(=S)N1CCC(C)CC1)c1ncccn1`, for which the growth inhibition in experiment [1] (setting [7]) was -4%; in experiment [1] (setting [8]), 98% (active); in experiment [1] (at 50.0 µM), 99.2% (active); in experiment [2] (setting [7]) it was -5%; in experiment [2] (setting [8]) it was 99% (active); in experiment [2] (at 50.0 µM), 99.2% (active). The growth inhibition in experiment [3] (setting [7]) is 0%; in experiment [3] (setting [8]) it was 98% (active); in experiment [3] (at 50.0 µM), 99.3% (active); in experiment [4] (setting [7]) it was -7%; in experiment [4] (setting [8]), 98% (active); in experiment [4] (at 50.0 µM), 98.8% (active). For the same molecule, the growth inhibition in experiment [5] (setting [7]) was -1%; in experiment [5] (setting [8]), 98% (active); in experiment [5] (at 50.0 µM), 99.3% (active); in experiment [6] (setting [7]), -4%; in experiment [6] (setting [8]) it was 99% (active); in experiment [6] (at 50.0 µM) it was 98.9% (active).

Take `Cc1ccc(-c2ccccc2)n1-c1cc(Cl)ccc1O`: the growth inhibition in experiment [1] (setting [7]) was 12%; in experiment [1] (setting [8]), 99% (active); in experiment [1] (at 50.0 µM) it was 99% (active); in experiment [2] (setting [7]) it was 4%; in experiment [2] (setting [8]), 99% (active); in experiment [2] (at 50.0 µM) it was 99.2% (active). The growth inhibition in experiment [3] (setting [7]) is -1%; in experiment [3] (setting [8]), 99% (active); in experiment [3] (at 50.0 µM) it was 99.2% (active); in experiment [4] (setting [7]), 8%; in experiment [4] (setting [8]) it was 99% (active); in experiment [4] (at 50.0 µM), 97.9% (active). In addition, the growth inhibition in experiment [5] (setting [7]) is 0%; in experiment [5] (setting [8]), 99% (active); in experiment [5] (at 50.0 µM) it was 99% (active); in experiment [6] (setting [7]) it was 10%; in experiment [6] (setting [8]) it was 99% (active); in experiment [6] (at 50.0 µM), 99.1% (active).

As to `Cc1ccc([P+](CCN2C(=O)c3ccccc3C2=O)(c2ccc(C)cc2)c2ccc(C)cc2)cc1`, the growth inhibition was 77% (active) in experiment [1] (setting [7]); 98% (active) in experiment [1] (setting [8]); 89.8% (active) in experiment [1] (at 50.0 µM); 72% (active) in experiment [2] (setting [7]); 99% (active) in experiment [2] (setting [8]); 90.3% (active) in experiment [2] (at 50.0 µM). In addition, the growth inhibition in experiment [3] (setting [7]) was 89% (active); in experiment [3] (setting [8]) it was 99% (active); in experiment [3] (at 50.0 µM), 90.5% (active); in experiment [4] (setting [7]), 71% (active); in experiment [4] (setting [8]) it was 99% (active); in experiment [4] (at 50.0 µM) it was 87.9% (active). The growth inhibition in experiment [5] (setting [7]) is 86% (active); in experiment [5] (setting [8]), 99% (active); in experiment [5] (at 50.0 µM) it was 90.5% (active); in experiment [6] (setting [7]), 64%; in experiment [6] (setting [8]), 98% (active); in experiment [6] (at 50.0 µM), 87.7% (active).

Turning to `CCCOC(=O)C#CC(=O)OCCC`, the growth inhibition in experiment [1] (setting [7]) was 37%; in experiment [1] (setting [8]), 96% (active); in experiment [1] (at 50.0 µM), 94.6% (active); in experiment [2] (setting [7]), 29%; in experiment [2] (setting [8]), 99% (active); in experiment [2] (at 50.0 µM), 63%. Also, the growth inhibition in experiment [3] (setting [7]) was 43%; in experiment [3] (setting [8]) it was 99% (active); in experiment [3] (at 50.0 µM), 48.8%; in experiment [4] (setting [7]) it was 21%; in experiment [4] (setting [8]) it was 99% (active); in experiment [4] (at 50.0 µM), 93.6% (active). Moreover, the growth inhibition in experiment [5] (setting [7]) is 25%; in experiment [5] (setting [8]) it was 99% (active); in experiment [5] (at 50.0 µM) it was 7.3%; in experiment [6] (setting [7]), 69%; in experiment [6] (setting [8]), 99% (active); in experiment [6] (at 50.0 µM) it was 74.6% (active).

Consider `O=C(/C=C\c1cccc2ccccc12)c1ccccn1`, for which the growth inhibition in experiment [1] (setting [7]) was 7%; in experiment [1] (setting [8]), 97% (active); in experiment [1] (at 50.0 µM) it was 98.2% (active); in experiment [2] (setting [7]), 4%; in experiment [2] (setting [8]), 97% (active); in experiment [2] (at 50.0 µM), 93.5% (active). The growth inhibition in experiment [3] (setting [7]) was 12%; in experiment [3] (setting [8]), 99% (active); in experiment [3] (at 50.0 µM), 98.8% (active); in experiment [4] (setting [7]), 0%; in experiment [4] (setting [8]), 97% (active); in experiment [4] (at 50.0 µM), 87.2% (active). The growth inhibition was 20% in experiment [5] (setting [7]); 99% (active) in experiment [5] (setting [8]); 97% (active) in experiment [5] (at 50.0 µM); 9% in experiment [6] (setting [7]); 99% (active) in experiment [6] (setting [8]); 99% (active) in experiment [6] (at 50.0 µM).

With `Ic1[nH]c(I)c(I)c1I`, the growth inhibition in experiment [1] (setting [7]) is 13%; in experiment [1] (setting [8]), 97% (active); in experiment [1] (at 50.0 µM), 95.2% (active); in experiment [2] (setting [7]), 16%; in experiment [2] (setting [8]), 98% (active); in experiment [2] (at 50.0 µM), 95% (active). Moreover, the growth inhibition in experiment [3] (setting [7]) is 10%; in experiment [3] (setting [8]) it was 95% (active); in experiment [3] (at 50.0 µM), 97% (active); in experiment [4] (setting [7]), -2%; in experiment [4] (setting [8]), 96% (active); in experiment [4] (at 50.0 µM), 94.3% (active). Further, the growth inhibition is 14% in experiment [5] (setting [7]); 98% (active) in experiment [5] (setting [8]); 96.7% (active) in experiment [5] (at 50.0 µM); 11% in experiment [6] (setting [7]); 95% (active) in experiment [6] (setting [8]); 92.7% (active) in experiment [6] (at 50.0 µM).

As for `Clc1cc2c(c3ncccc13)OCN(CCc1ccccc1)C2`, the growth inhibition in experiment [1] (setting [7]) is 5%; in experiment [1] (setting [8]) it was 8%; in experiment [1] (at 50.0 µM), 98.7% (active); in experiment [2] (setting [7]), -3%; in experiment [2] (setting [8]), -5%; in experiment [2] (at 50.0 µM), 94.2% (active). In addition, the growth inhibition was 2% in experiment [3] (setting [7]); 7% in experiment [3] (setting [8]); 99.2% (active) in experiment [3] (at 50.0 µM); 1% in experiment [4] (setting [7]); 16% in experiment [4] (setting [8]); 78.5% (active) in experiment [4] (at 50.0 µM). Also, the growth inhibition in experiment [5] (setting [7]) is 4%; in experiment [5] (setting [8]), 0%; in experiment [5] (at 50.0 µM) it was 69.6%; in experiment [6] (setting [7]), 2%; in experiment [6] (setting [8]), 10%; in experiment [6] (at 50.0 µM) it was 98.4% (active).

As for `Cc1nn(C(=O)c2ccccc2O)c2c1C(c1ccc([N+](=O)[O-])cc1)SC(N)=N2` (stereo not given), the growth inhibition was 6% in experiment [1] (setting [7]); 81% (active) in experiment [1] (setting [8]); 35.5% in experiment [1] (at 50.0 µM); -4% in experiment [2] (setting [7]); 80% (active) in experiment [2] (setting [8]); 47% in experiment [2] (at 50.0 µM). The growth inhibition is -1% in experiment [3] (setting [7]); 89% (active) in experiment [3] (setting [8]); 69.5% in experiment [3] (at 50.0 µM); -8% in experiment [4] (setting [7]); 36% in experiment [4] (setting [8]); 12.3% in experiment [4] (at 50.0 µM). Further, the growth inhibition in experiment [5] (setting [7]) is -8%; in experiment [5] (setting [8]), 71% (active); in experiment [5] (at 50.0 µM), 91.2% (active); in experiment [6] (setting [7]) it was 10%; in experiment [6] (setting [8]), 96% (active); in experiment [6] (at 50.0 µM), 53.4%.

For the origin of these results see PubChem BioAssay (NCI).
